According to PubChem BioAssay AID977630 (Broad Institute, 2014):
The whole screen tested about 1,600 compounds, of which fewer than 10 were called active. Roughly 48% stayed inconclusive and do not appear here.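 Rule for the calls: active = Normal-ribosome green reporter loss at least double humanized-ribosome red reporter loss, with overall culture growth inhibition under a set limit; inconclusive = no clear call, values can overlap the other calls; inactive = the rest.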 Not all results are given here. Entries with a potency or affinity are not part of this list.

assay: growth inhibition of wild-type GFP E. coli, H38-humanized RFP comparator, dose response, H38 mutant RFP vs wild-type GFP, cherry-pick (AID 977630); conditions: mixed culture, 24 h; series mostly up to 50 µM; activity change, negative = inhibition: at the top concentration;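 note: wild-type GFP strain mixed equally with humanized-ribosome H38 mutant expressing RFP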

Activity change, negative = inhibition, inactive:
CC(C)(C)NC(=O)C(c1ccncc1)N(Cc1ccc(F)cc1)C(=O)c1ccc(-c2ccccc2)[nH]1 (centres undefined) 7.88
Cc1ccc(C(=O)C2Oc3ccccc3C3CC(c4ccc(C)cc4)=NN23)cc1 (centres undefined) 9.36
Cc1nc(N2CCC(C)CC2)c(C#N)c(C)c1[N+](=O)[O-] -13.2
Cc1cc(NC(=O)CCN2C(=O)C3C4C=CC(C4)C3C2=O)ccc1Br (centres undefined) -16.8
CCOc1ccc2[nH]c3c(NCCN(C)C)ncnc3c2c1 -14.5
Cc1ccc(S(=O)(=O)N(C(=O)c2ccncc2)c2ccc(OC(=O)c3ccncc3)cc2)c(C)c1 -4.92
COc1ccc(C(NC(=O)C2CCN(CCOc3ccc(Cl)cc3Cl)CC2)c2ccccc2C)cn1 (centres undefined) -11.5
COc1cccc(-c2ccc(NC(=O)C3CCCN(Cc4cnn(C(C)C)c4)C3)cc2)c1 (centres undefined) -10.3
Cc1cccc(NC(=O)c2c(C)nn(-c3ccccc3)c2Cl)c1 -12.1
CC(C)Oc1cccc(C(=O)C2CCCN(C(=O)c3cc(C(F)(F)F)[nH]n3)C2)c1 (centres undefined) -16.1
Cc1ccccc1-c1nc(CS(=O)(=O)CC(=O)N2CCCCC2)c(C)o1 -7.64
COc1cccc(NC(=O)C(c2ccccc2)N2CCN(c3ccccn3)CC2)c1 (centres undefined) 0.522
COC(=O)c1ccc2nc(-c3ccc(F)cc3)c(Cc3cccc(F)c3)n2c1 8.32
COc1ccc(-c2nn(-c3ccccc3C)cc2CNCc2cccnc2)cc1F 0.878
CC1CCc2c(sc3ncn4c(SCC(=O)NCc5ccco5)nnc4c23)C1 (centres undefined) 0.062
CC1CN(CC(=O)Nc2nc3ccccc3s2)CC(C)O1 (centres undefined) 9.37
O=S(=O)(Nc1ccccc1N1CCCCC1)c1cccs1 -10.8
Cc1ccn2cc(-c3cccc(NC(=O)c4cccs4)c3)nc2c1 -0.986
O=S(=O)(Cc1ccc(Cl)cc1)N1CCN(Cc2ccc3c(c2)OCO3)CC1 33
Cc1cccc(NS(=O)(=O)c2cc3c(cc2C)NC(=O)CO3)c1 2.86
O=C(CSCc1c(Cl)cccc1Cl)NCc1ccccn1 -3.03
Cc1cccc(N2CCN(Cc3nc(-c4ccc(F)cc4F)oc3C)CC2)n1 -12.6
CCNc1nc(N)c(C(=O)C23CC4CC(CC(C4)C2)C3)s1 -3.15
CNC(=O)c1sc(-c2ccccn2)nc1C 43.1
Cc1cc(C)c(OCCN(C)Cc2ccccc2)c(Br)c1 -6.16
O=C(Nc1cc(S(=O)(=O)N2CCCCC2)ccc1N1CCCCC1)C1CC1 -2.36
CCCCNC(=O)c1c(N)[nH]c(C(=O)c2ccccc2)c1-c1ccccn1 -9.15
Cc1nn(S(=O)(=O)c2ccc(Cl)cc2)c(C)c1Sc1ccc([N+](=O)[O-])cc1 2.54
Cc1cccc(NC(=O)c2sc3nc(-c4ccccc4)cn3c2C)n1 -13.7
